Reference: PubChem BioAssay (EPA / NIEHS)
Results filed as inconclusive are left out. A structure can be active in one record and inactive in another. The source made the active and inactive calls. How the source made its calls, unless noted: active means hit-call score of the fitted dose curve at least 0.9, where 1 is the maximum; inconclusive means response in the unintended direction; inactive means score below 0.9.

Key:
[1] = biological target: rat Opioid Receptor, Non-selective Binding, Oprm1 (gene 25601) (UniProt P33535); assay: NVS_GPCR_rOpiate_NonSelective: NovaScreen (NVS) G Protein-Coupled Receptor Assay for rat Opioid Receptor, Non-selective Binding (AID 2283318)
In short: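 Rat forebrain membranes, cell-free radioligand binding with filter-based scintillation counting, read 1.5 h after dosing. Primary screen in duplicate at 25 uM; actives retested in concentration series. Loss of signal versus DMSO baseline scored.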

[2] = NVS_IC_rCaDHPRCh_L: NovaScreen (NVS) Ion Channel Assay for rat Calcium Channel, Type L, Dihydropyridine Site (CaDHPRCh_L) (AID 2283320)
In short: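 Radioligand binding to dihydropyridine site on rat cortical membranes, filter-based scintillation counting, 1 h after dosing. Screened in duplicate at 25 uM; actives rerun in concentration-response up to 50 uM. Loss of signal versus DMSO baseline.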

[3] = biological target: Sodium channel protein type 1 subunit alpha (Rattus norvegicus) (UniProt P04774); assay: NVS_IC_rNaCh_site2: NovaScreen (NVS) Ion Channel Assay for rat Sodium Channel, Site 2 (NaCh) (AID 2283322);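 further: hit means loss of radioligand binding signal relative to DMSO so AC50 marks displacement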
In short: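 Membranes: rat forebrain. Format: competitive radioligand displacement, filter separation, scintillation readout, 1 h exposure. Primary screen in duplicate at 25 uM; actives retested in concentration series.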

[4] = biological target: human Serotonin, 5-Hydroxytryptamine Receptor 3 (5HT3), HTR3A (gene 3359) (UniProt P46098); assay: NVS_LGIC_h5HT3: NovaScreen (NVS) Ligand-Gated Ion Channel Assay for human Serotonin, 5-Hydroxytryptamine Receptor 3 (5HT3) (AID 2283325)
In short: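 Radioligand displacement binding to human 5-HT3 from HEK293 membranes, read by filter-based scintillation counting after 1 h. Screen at 25 uM in duplicate; chemicals passing threshold were retested in concentration-response up to 50 uM.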

[5] = biological target: rat Gamma-Aminobutyric Acid Type A Receptor, Non-Selective (GABAR-NonSelective), Gabra1 (gene 29705) (UniProt P62813); assay: NVS_LGIC_rGABAR_NonSelective: NovaScreen (NVS) Ligand-Gated Ion Channel Assay for rat Gamma-Aminobutyric Acid Type A Receptor, Non-Selective (GABAR-NonSelective) (AID 2283326)
In short: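 Radioligand displacement on rat whole-brain extract, 1 h, filter scintillation readout; signal loss fitted versus DMSO. Primary screen in duplicate at 25 uM; hits (e.g. ≥30% inhibition) retested in concentration-response up to 50 uM.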

[6] = biological target: Voltage-gated inwardly rectifying potassium channel KCNH2 (Homo sapiens) (UniProt Q12809); assay: NVS_IC_hKhERGCh: NovaScreen (NVS) Ion Channel Assay for human Potassium Channel ERG (KhERGCh) (AID 2283333)
In short: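 Cell-free radioligand competition binding on hERG protein extracted from CHO cells, read by filter-based scintillation counting 0.75 h after dosing. Primary screen at 25 uM in duplicate, actives followed in concentration series. Signal loss fitted versus DMSO.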

[7] = NVS_IC_rCaBTZCHL: NovaScreen (NVS) Ion Channel Assay for Calcium Channel, Type L, Benzothiazepine Site (CaBTZCHL) (AID 2283337)
In short: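 Competitive displacement of a site-specific radioligand from rat cortex membranes, measured as signal loss against DMSO baseline by filter radiodetection after 1.5 h. Single-point 25 uM primary screen.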

[8] = biological target: rat Neonicotinoid receptor (NNR), Chrna7 (gene 25302) (UniProt Q05941); assay: NVS_LGIC_rNNR_BungSens: NovaScreen (NVS) Ligand-Gated Ion Channel Assay for rat Neonicotinoid receptor (NNR) (AID 2283315)
In short: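 Radioligand displacement binding on rat cortical membranes, 2.5 h incubation, filtration and scintillation counting. Loss of specific binding fitted relative to DMSO.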

[9] = biological target: human Peripheral-type Benzodiazepine Receptor (PBR), TSPO (gene 706) (UniProt P30536); assay: NVS_MP_hPBR: NovaScreen (NVS) Membrane Protein Assay for human Peripheral-type Benzodiazepine Receptor (PBR) (AID 2283331);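 further: hits reduce radioligand binding relative to DMSO baseline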
In short: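 Radioligand displacement on human colonic cell membranes, 1 h incubation; bound radioactivity by filtration and scintillation counting. Primary screen in duplicate at 25 uM single concentration, actives followed up in concentration series; loss of binding versus DMSO.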

[10] = biological target: rat Vasopressin 1 Receptor (V1), Avpr1a (gene 25107) (UniProt P30560); assay: NVS_GPCR_rV1: NovaScreen (NVS) G Protein-Coupled Receptor Assay for rat Vasopressin 1 Receptor (V1) (AID 2283316)
In short: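 Radioligand binding on rat liver membranes, 1.5 h incubation, filter-based scintillation counting. Single 25 uM screen in duplicate; chemicals meeting threshold (e.g. 30% inhibition) run in concentration-response up to 50 uM.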

[11] = biological target: bovine Gamma-Aminobutyric Acid Type A Receptor BDZ, alpha 5 site (GABARa5), GABRA5 (gene 523515) (UniProt Q08E50); assay: NVS_LGIC_bGABARa5: NovaScreen (NVS) Ligand-Gated Ion Channel Assay for bovine Gamma-Aminobutyric Acid Type A Receptor BDZ, alpha 5 site (GABARa5) (AID 2283323)
In short: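 Radioligand competitive displacement binding on bovine hippocampal membranes, read 1 hr after dosing by filter-based scintillation counting. Primary screen at 25 uM in duplicate; actives (e.g. ≥30% inhibition) then run in concentration-response up to 50 uM.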

[12] = biological target: Glutamate receptor ionotropic, kainate 1 (Rattus norvegicus) (UniProt P22756); assay: NVS_IC_rKAR: NovaScreen (NVS) Ion Channel Assay for rat Kainic Acid Receptors (KAR) (AID 2283334; active means hit-call score of the fitted dose curve at least 0.9, where 1 is the maximum; inactive means score below 0.9)
In short: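 Radioligand displacement binding using rat forebrain membranes, 1 h incubation, filter-based scintillation counting. Screened in duplicate at 25 uM, with actives retested in concentration-response up to 50 uM; fitted against DMSO.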

NCBI gene 24521 = assay: NVS_IC_rKATPCh: NovaScreen (NVS) Ion Channel Assay for rat Potassium Channel, ATP-Sensitive (KATPCh) (AID 2283319)
In short: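 Rat cortical membranes; radioligand binding at ATP-sensitive K channel site, filter-based scintillation counting 2 h after dosing. Single-point duplicate screen at 25 uM, hits rerun in concentration-response up to 50 uM; loss of signal versus DMSO.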

[13] = biological target: rat Glutamate, NMDA Agonist Site (GluNMDA), Grin1 (gene 24408) (UniProt P35439); assay: NVS_LGIC_rGluNMDA_Agonist: NovaScreen (NVS) Ligand-Gated Ion Channel Assay for rat Glutamate, NMDA Agonist Site (GluNMDA) (AID 2283327)
In short: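 Rat forebrain membranes, radioligand binding in the agonist-site protocol; 1 h after dosing; filter-based scintillation counting. Single-concentration duplicate screen at 25 uM, then concentration-response up to 50 uM for actives; gain-of-signal vs DMSO.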

[14] = biological target: rat Glutamate, AMPA Site (AMPA), Gria1 (gene 50592) (UniProt P19490); assay: NVS_LGIC_rAMPA: NovaScreen (NVS) Ligand-Gated Ion Channel Assay for rat Glutamate, AMPA Site (AMPA) (AID 2283324)
In short: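 Rat forebrain membranes; radioligand binding read 1 h after dosing by filtration and scintillation counting. Duplicate single-point screen at 25 uM, then concentration-response to 50 uM for threshold hits (e.g. 30% inhibition); loss of signal vs DMSO.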

[15] = biological target: human Androgen Receptor (AR), AR (gene 367) (UniProt P10275); assay: NVS_NR_hAR: NovaScreen (NVS) Nuclear Receptor Binding Assay for human Androgen Receptor (AR) (AID 2283332)
In short: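 LnCAP cell-free extract; radioligand displacement read by scintillation counting after 20 h. Primary screen single concentration 25 uM in duplicate, actives then run as concentration series; loss-of-signal fitted relative to DMSO baseline.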

[16] = biological target: rat Peripheral-type Benzodiazepine Receptor (PBR), Tspo (gene 24230) (UniProt P16257); assay: NVS_MP_rPBR: NovaScreen (NVS) Membrane Protein Assay for rat Peripheral-type Benzodiazepine Receptor (PBR) (AID 2283335)
In short: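 Radioligand displacement, rat kidney membrane prep, 1 h exposure, filter-based scintillation read; DMSO baseline, loss-of-signal scored. Primary screen at 25 uM in duplicate, actives followed up in concentration series.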

[17] = biological target: rat Thyrotropin Releasing Hormone Receptor (TRH), Trhr (gene 25570) (UniProt Q01717); assay: NVS_GPCR_rTRH: NovaScreen (NVS) G Protein-Coupled Receptor Assay for rat Thyrotropin Releasing Hormone Receptor (TRH) (AID 2283329);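 further: hit means lower bound tracer signal versus DMSO baseline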
In short: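 Rat forebrain membrane prep, radioligand displacement, filter scintillation readout at 4 h. Single conc 25 uM, duplicate; actives retested as concentration series. DMSO = negative control/baseline.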

[18] = biological target: Small conductance calcium-activated potassium channel protein 1 (Rattus norvegicus) (UniProt P70606); assay: NVS_IC_rKCaCh: NovaScreen (NVS) Ion Channel Assay for rat Potassium Channel, Ca2+ Act., VI (KCaCh) (AID 2283336)
In short: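 Radioligand binding to rat forebrain membranes, cell-free, read 1 hour after dosing by filter-based scintillation counting. Compounds first run in duplicate at 25 uM, actives then in concentration series; loss of signal vs DMSO indicates displacement.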

Chain of human Peripheral-type Benzodiazepine Receptor (PBR), TSPO (gene 706) (P30536 whole entry, looked up): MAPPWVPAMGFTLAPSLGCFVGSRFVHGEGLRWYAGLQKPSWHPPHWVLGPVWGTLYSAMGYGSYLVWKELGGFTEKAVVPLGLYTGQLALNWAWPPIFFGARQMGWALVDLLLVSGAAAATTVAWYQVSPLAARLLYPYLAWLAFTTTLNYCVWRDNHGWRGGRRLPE
Chain of rat Opioid Receptor, Non-selective Binding, Oprm1 (gene 25601) (P33535 whole entry, looked up): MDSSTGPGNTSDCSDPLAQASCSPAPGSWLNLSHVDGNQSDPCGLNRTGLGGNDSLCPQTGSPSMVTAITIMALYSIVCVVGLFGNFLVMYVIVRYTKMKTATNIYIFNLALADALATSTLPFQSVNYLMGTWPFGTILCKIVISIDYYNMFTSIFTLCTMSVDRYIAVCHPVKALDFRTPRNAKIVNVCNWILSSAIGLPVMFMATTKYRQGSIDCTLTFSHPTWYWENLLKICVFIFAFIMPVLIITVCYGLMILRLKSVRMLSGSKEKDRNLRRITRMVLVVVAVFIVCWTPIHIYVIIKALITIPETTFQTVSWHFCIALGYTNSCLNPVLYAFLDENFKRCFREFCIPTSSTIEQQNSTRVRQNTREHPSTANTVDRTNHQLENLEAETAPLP
Chain of rat Gamma-Aminobutyric Acid Type A Receptor, Non-Selective (GABAR-NonSelective), Gabra1 (gene 29705) (P62813 whole entry, looked up): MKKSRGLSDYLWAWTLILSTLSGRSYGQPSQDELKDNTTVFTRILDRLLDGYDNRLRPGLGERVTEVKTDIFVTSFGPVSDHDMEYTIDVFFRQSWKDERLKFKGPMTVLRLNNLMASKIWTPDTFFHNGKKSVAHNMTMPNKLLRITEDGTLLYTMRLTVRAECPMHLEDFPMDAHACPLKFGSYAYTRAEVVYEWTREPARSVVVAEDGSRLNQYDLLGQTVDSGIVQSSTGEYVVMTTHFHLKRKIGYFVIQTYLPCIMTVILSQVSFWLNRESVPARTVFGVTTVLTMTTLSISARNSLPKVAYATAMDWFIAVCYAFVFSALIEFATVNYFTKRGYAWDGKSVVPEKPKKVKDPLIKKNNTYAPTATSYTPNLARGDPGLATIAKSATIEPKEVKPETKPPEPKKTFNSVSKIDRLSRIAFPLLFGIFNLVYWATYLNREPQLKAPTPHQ
Chain of rat Neonicotinoid receptor (NNR), Chrna7 (gene 25302) (Q05941 whole entry, looked up): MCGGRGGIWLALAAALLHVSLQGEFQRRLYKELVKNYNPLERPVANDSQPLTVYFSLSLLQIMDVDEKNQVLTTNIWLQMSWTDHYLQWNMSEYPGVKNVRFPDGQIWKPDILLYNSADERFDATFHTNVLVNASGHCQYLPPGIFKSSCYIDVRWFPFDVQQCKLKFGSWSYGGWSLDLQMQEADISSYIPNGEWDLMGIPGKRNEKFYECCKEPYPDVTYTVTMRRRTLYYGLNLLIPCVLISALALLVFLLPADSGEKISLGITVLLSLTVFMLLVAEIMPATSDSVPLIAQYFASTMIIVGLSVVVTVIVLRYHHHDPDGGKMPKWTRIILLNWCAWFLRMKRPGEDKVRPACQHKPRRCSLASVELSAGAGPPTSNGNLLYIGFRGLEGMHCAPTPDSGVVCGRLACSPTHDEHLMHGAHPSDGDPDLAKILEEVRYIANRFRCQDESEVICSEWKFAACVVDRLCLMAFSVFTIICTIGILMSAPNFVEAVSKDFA
Chain of rat Peripheral-type Benzodiazepine Receptor (PBR), Tspo (gene 24230) (P16257 whole entry, looked up): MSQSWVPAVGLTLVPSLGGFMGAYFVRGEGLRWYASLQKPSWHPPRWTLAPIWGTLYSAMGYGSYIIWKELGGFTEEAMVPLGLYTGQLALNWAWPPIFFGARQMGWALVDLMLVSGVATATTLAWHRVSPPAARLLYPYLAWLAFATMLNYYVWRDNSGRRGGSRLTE
Chain of rat Glutamate, AMPA Site (AMPA), Gria1 (gene 50592) (P19490 whole entry, looked up): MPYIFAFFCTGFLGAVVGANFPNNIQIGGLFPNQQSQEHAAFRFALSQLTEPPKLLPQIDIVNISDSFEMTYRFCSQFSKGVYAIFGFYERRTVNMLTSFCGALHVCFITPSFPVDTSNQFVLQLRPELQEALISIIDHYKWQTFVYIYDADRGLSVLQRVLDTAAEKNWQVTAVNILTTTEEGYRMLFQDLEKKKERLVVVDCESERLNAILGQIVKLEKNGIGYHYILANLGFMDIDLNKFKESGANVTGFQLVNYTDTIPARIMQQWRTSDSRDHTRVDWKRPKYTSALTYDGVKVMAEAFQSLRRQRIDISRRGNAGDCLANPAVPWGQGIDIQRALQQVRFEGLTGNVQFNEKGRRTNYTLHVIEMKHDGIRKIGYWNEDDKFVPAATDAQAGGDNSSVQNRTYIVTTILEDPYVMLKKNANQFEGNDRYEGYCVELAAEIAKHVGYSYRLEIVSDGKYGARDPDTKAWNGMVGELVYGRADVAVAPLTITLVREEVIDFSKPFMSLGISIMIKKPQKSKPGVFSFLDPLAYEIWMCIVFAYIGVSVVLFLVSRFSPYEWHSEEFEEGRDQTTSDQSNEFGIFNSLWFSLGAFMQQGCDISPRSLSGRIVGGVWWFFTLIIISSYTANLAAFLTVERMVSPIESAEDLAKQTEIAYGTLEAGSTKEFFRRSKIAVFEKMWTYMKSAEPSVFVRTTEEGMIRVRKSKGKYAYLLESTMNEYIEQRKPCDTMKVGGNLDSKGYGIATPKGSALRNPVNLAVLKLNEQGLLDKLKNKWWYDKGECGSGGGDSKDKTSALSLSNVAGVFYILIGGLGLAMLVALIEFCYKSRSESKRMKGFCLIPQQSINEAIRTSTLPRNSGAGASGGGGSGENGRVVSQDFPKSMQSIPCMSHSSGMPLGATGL
Chain of rat Vasopressin 1 Receptor (V1), Avpr1a (gene 25107) (P30560 whole entry, looked up): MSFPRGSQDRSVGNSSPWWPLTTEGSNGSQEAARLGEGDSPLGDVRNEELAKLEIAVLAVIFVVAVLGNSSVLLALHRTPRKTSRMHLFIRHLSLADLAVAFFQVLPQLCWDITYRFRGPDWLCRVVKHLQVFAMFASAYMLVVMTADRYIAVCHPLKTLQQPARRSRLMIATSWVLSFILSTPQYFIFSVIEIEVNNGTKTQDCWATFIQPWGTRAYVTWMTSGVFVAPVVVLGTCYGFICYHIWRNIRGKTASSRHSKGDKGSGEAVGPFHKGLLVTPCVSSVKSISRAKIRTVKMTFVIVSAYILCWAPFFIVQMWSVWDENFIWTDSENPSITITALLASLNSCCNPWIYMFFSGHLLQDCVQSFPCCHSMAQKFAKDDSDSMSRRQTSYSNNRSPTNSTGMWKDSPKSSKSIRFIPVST
Chain of human Serotonin, 5-Hydroxytryptamine Receptor 3 (5HT3), HTR3A (gene 3359) (P46098 whole entry, looked up): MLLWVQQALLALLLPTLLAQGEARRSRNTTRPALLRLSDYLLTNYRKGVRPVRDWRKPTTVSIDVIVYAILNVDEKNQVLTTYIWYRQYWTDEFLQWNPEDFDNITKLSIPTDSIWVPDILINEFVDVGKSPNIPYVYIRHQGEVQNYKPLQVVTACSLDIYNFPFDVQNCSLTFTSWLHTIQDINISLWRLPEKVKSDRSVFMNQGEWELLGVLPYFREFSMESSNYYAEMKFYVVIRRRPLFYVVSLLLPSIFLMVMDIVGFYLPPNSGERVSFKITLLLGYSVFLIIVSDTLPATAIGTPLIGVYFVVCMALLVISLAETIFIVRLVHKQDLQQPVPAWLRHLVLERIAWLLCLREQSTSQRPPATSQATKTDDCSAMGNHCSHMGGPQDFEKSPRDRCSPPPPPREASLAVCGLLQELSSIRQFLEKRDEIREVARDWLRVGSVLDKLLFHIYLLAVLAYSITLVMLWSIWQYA
Chain of bovine Gamma-Aminobutyric Acid Type A Receptor BDZ, alpha 5 site (GABARa5), GABRA5 (gene 523515) (Q08E50 whole entry, looked up): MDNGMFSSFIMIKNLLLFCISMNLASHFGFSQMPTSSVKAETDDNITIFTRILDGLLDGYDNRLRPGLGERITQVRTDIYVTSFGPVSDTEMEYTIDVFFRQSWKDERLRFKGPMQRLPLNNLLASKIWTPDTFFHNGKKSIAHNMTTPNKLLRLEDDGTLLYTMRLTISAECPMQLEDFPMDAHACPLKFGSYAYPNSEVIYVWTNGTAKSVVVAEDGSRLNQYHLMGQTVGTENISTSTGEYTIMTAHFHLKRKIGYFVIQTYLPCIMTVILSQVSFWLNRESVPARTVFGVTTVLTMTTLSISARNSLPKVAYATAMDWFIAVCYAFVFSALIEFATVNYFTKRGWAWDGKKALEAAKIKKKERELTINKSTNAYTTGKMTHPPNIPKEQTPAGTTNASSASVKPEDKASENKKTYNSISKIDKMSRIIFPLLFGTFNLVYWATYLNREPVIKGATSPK
Chain of rat Thyrotropin Releasing Hormone Receptor (TRH), Trhr (gene 25570) (Q01717 whole entry, looked up): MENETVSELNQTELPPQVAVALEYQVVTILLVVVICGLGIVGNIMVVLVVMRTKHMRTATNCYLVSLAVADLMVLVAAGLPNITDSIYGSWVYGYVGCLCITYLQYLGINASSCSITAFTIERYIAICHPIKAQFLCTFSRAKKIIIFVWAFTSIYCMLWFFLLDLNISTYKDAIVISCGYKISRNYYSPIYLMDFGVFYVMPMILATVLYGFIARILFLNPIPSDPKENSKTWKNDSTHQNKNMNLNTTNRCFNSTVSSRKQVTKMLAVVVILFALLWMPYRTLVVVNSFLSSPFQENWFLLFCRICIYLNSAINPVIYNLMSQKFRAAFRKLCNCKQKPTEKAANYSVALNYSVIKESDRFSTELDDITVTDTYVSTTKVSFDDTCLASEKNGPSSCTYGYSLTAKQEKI
Chain of Small conductance calcium-activated potassium channel protein 1 (Rattus norvegicus) (P70606 whole entry, looked up): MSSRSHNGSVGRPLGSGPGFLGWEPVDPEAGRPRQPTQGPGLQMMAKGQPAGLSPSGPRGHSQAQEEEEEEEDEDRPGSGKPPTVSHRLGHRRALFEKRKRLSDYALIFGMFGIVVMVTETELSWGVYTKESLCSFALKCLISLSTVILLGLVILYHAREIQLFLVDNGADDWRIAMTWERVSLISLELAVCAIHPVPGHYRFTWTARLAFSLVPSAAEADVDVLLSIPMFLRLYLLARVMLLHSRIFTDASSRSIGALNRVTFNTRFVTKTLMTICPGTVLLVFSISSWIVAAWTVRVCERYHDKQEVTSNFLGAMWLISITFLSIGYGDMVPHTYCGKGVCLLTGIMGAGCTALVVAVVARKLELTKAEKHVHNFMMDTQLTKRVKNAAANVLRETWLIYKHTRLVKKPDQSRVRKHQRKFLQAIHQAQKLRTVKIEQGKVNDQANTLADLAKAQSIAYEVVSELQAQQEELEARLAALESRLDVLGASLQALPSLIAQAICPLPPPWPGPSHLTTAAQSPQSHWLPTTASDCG

**Q.** What does the source list for CSc1ccc(Oc2ccc(S(N)(=O)=O)cc2CN(C)C)cc1C?
**A.** AC50 [1]: 1.36 µM (active); AC50 [2]: 8.08 µM (active); AC50 [3]: 13.5 µM (active); outcome [4]: inactive; AC50 [5]: 10.3 µM (active); outcome [6]: inactive; AC50 [7]: 10.1 µM (active)

**Q.** With CCN(CC)CCOc1ccc(C(=C(Cl)c2ccccc2)c2ccccc2)cc1 as the molecule, how does the AC50 [8] read?
**A.** Its AC50 is 21 µM (active).

**Q.** What about the AC50 [3] of the same molecule?
**A.** Its AC50 is 1.99 µM (active).

**Q.** And the AC50 [9]?
**A.** The AC50 was 0.672 µM (active).

**Q.** And the outcome [9]?
**A.** Its outcome is “inactive”.

**Q.** And the AC50 [7]?
**A.** The AC50 was 1.02 µM (active).

**Q.** With CC(=O)O[C@]1(C(C)=O)CC[C@H]2[C@@H]3C=C(Cl)C4=CC(=O)[C@@H]5C[C@@H]5[C@]4(C)[C@H]3CC[C@@]21C as the molecule, how does the AC50 [1] read?
**A.** The AC50 was 0.353 µM (active).

**Q.** What does the source list for CCC(C)N(C)C(=O)c1cc2ccccc2c(-c2ccccc2Cl)n1 (stereo not given)?
**A.** AC50 [10]: 7.4 µM (active); outcome [11]: inactive; outcome [12]: inactive; AC50 [7]: 9.12 µM (active)

**Q.** For CCOCCOCCO, which outcome (NCBI gene 24521) is on record?
**A.** Its outcome is “inactive”.

**Q.** For CO[C@@H]1COCC[C@@H]1N[C@@H]1CC[C@@](C(=O)N2CCc3ncc(C(F)(F)F)cc3C2)(C(C)C)C1, which outcome [10] is on record?
**A.** The outcome was “inactive”.

**Q.** What about the AC50 [1] of the same molecule?
**A.** The AC50 was 25 µM (active).

**Q.** What about the AC50 [3] of the same molecule?
**A.** The AC50 was 9.94 µM (active).

**Q.** For CCc1cc(C2=C(C(=O)O)N(c3ccccc3C(F)(F)F)S(=O)(=O)c3ccccc32)cc2c1OCO2, which AC50 [10] is on record?
**A.** The AC50 was 25 µM (active).

**Q.** For CCCCC(CC)COC(=O)CCCCCCCC(=O)OCC(CC)CCCC (stereo not given), which outcome [3] is on record?
**A.** Its outcome is “inactive”.

**Q.** What does the source list for NC(=Nc1ccccc1)Nc1ccccc1?
**A.** outcome [1]: inactive; outcome [3]: inactive; outcome [13]: inactive; AC50 [7]: 40.6 µM (active)

**Q.** What does the source list for Cc1cc(SC2=C(O)C[C@@](CCc3ccc(N)cc3)(C(C)C)OC2=O)c(C(C)(C)C)cc1CO?
**A.** outcome [8]: inactive; outcome [1]: inactive; outcome [3]: inactive; outcome [14]: inactive; outcome [4]: inactive; AC50 [15]: 9.33 µM (active); outcome [6]: inactive; outcome [16]: inactive

**Q.** For CCCCC(CC)COP(=O)(OCC(CC)CCCC)OCC(CC)CCCC (stereo not given), which outcome [3] is on record?
**A.** Its outcome is “inactive”.

**Q.** And the outcome [14]?
**A.** The outcome was “inactive”.

**Q.** For CN(C)C(=O)NC1(c2ccccc2)CCN(CC[C@@]2(c3ccc(F)c(F)c3)CN(C(=O)c3ccccc3)CCO2)CC1, which AC50 [1] is on record?
**A.** Its AC50 is 2.1 µM (active).

**Q.** And the AC50 [2]?
**A.** The AC50 was 3.38 µM (active).

**Q.** And the AC50 [3]?
**A.** The AC50 was 6.43 µM (active).

**Q.** What about the AC50 [7] of the same molecule?
**A.** Its AC50 is 2.2 µM (active).

**Q.** With CCCCc1nc2cccnc2n1Cc1ccc(-c2ccccc2-c2nnn[nH]2)cc1 as the molecule, how does the outcome [8] read?
**A.** Its outcome is “inactive”.

**Q.** And the outcome [11]?
**A.** Its outcome is “inactive”.

**Q.** And the outcome [17]?
**A.** Its outcome is “inactive”.

**Q.** What about the AC50 [16] of the same molecule?
**A.** The AC50 was 14.6 µM (active).

**Q.** What does the source list for CCc1nc(N)nc(N)c1-c1ccc(Cl)cc1?
**A.** AC50 [8]: 10.4 µM (active); outcome [1]: inactive; AC50 [3]: 3.65 µM (active); AC50 [5]: 0.0648 µM (active); outcome [16]: inactive; AC50 [7]: 8.32 µM (active)

**Q.** Which results are given for COc1ccc(OC(F)(F)F)cc1CN[C@H]1CCCN[C@H]1c1ccccc1?
**A.** outcome [10]: inactive; AC50 [1]: 25 µM (active); outcome (NCBI gene 24521): inactive; AC50 [3]: 0.623 µM (active); outcome [14]: inactive; AC50 [5]: 2 µM (active); outcome [18]: inactive; AC50 [7]: 1.24 µM (active)

**Q.** Which AC50 [8] does the source give for CCCC[C@H]1CN(CC2CCOCC2)C(=O)OC12CCN(C1(C)CCN(C(=O)c3c(C)ncnc3C)CC1)CC2 here?
**A.** Its AC50 is 4.46 µM (active).
